Measurements reported in PubChem BioAssay (NCATS).
Records with an inconclusive call do not appear. Activity calls are given as the source filed them. Unless noted, the call rests on the fitted dose curve.

How the values were obtained:
[1] = qHTS for Inhibitors of the Functional Ribonucleoprotein Complex (vRNP) of Lassa (LASV) Arenavirus: LASV Primary Screen - GLuc reporter signal (AID 1347082; calls by dose curve; tested in HEK293 reporter line; further: nearly all actives have a fitted effect of over 60% in size)
[2] = qHTS for Inhibitors of the Functional Ribonucleoprotein Complex (vRNP) of Lassa (LASV) Arenavirus: Viability assay - alamar blue signal for LASV Primary Screen (AID 1347083; calls by dose curve; tested in HEK293 reporter line; further: nearly all actives have a fitted effect of over 80% in size)
[3] = qHTS for Inhibitors of the Functional Ribonucleoprotein Complex (vRNP) of Lymphocytic Choriomeningitis Arenaviruses (LCMV): Viability assay - alamar blue signal for LCMV Primary Screen (AID 1347085; calls by dose curve; tested in HEK293 reporter line; further: nearly all actives have a fitted effect of over 80% in size)
[4] = target: Nucleoprotein (Lymphocytic choriomeningitis virus (strain Armstrong)) (UniProt P09992); experiment: qHTS for Inhibitors of the Functional Ribonucleoprotein Complex (vRNP) of Lymphocytic Choriomeningitis Arenaviruses (LCMV): LCMV Primary Screen - GLuc reporter signal (AID 1347086); further: nearly all actives have a fitted effect of over 70% in size
Sequence of Nucleoprotein (Lymphocytic choriomeningitis virus (strain Armstrong)) (P09992 whole entry, looked up): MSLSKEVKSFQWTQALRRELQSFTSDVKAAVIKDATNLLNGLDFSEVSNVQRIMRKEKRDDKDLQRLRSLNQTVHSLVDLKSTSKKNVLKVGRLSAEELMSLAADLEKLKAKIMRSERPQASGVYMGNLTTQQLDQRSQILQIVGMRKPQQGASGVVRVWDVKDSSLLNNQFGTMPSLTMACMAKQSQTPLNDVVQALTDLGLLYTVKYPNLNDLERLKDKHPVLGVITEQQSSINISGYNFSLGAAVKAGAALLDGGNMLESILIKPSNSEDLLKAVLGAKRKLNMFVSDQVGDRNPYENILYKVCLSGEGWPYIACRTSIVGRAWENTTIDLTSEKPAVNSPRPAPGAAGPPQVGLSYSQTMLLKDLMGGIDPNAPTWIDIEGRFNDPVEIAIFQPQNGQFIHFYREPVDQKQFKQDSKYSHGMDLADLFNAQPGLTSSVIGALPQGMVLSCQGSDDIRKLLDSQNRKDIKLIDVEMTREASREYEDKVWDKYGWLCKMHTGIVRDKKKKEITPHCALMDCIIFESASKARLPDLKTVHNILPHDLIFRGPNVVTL

Measured: Potency
Further: series mostly up to about 57 µM.

COc1cc2c(cc1O)[C@@H]1Cc3cc(OC)c(OC)cc3C(C2)N1C
inactive: all assays above
